The results in this text go back to PubChem BioAssay (NCATS).

The structures appear in SMILES notation. Records with an inconclusive call do not appear. A call without a number means that no potency is given here. Activity calls are given as the source filed them. Calls come from the whole dose curve; as a rule, active = well fitted cell-killing curve with a large enough effect; inconclusive = small, poorly fitted or top-dose-only effect, or effect the other way; inactive = flat fitted curve, though single readings scatter.
Potency is the fitted concentration of half-maximal effect.

This experiment in a line: MultiTox-Fluor Cytotoxicity Assay - LYMP1-002 - Live Cells (AID 955). As to conditions: LYMP1-002 lymphoblastoid live-cell protease fluorescence viability; series mostly up to 46.1 µM. An excerpt:
NIH Chemical Genomics Center [NCGC]
NIH Molecular Libraries Screening Centers Network [MLSCN]
National Institutes of Environmental Health Sciences [NIEHS]
National Toxicology Program [NTP]
We have developed a 1536-well cell-based assay for quantitative high throughput screening (qHTS) against a number of cell lines to determine in vitro cytotoxicity of small molecules. This particular assay uses a human lymphoblastoid cell line (LYMP1-002) purchased from Coriell Institute.
NCGC Assay Protocol Summary:
The MultiTox-Fluor Cytotoxicity Assay (Promega) is a homogeneous method to simultaneously measure the relative number of live and dead cells in culture by detecting changes in cell membrane integrity. There are two fluorogenic peptide substrates in the assay reagent. Viable cells are determined when the cell-permeant substrate (GF-AFC) enters the cell and is cleaved by protease from live cells resulting in liberated fluorophore. This live-cell protease activity restricted to viable cells is proportional to cell number. The dead cells are determined by using fluorogenic cell-impermeant peptide substrate (bis-AAF-R110) which cleaved by dead cell proteases leaking from damaged cell membrane.
Using the MultiTox-Fluor Cytotoxicity Assay, the relative number of live cells was measured in the lymphoblastoid cell line with complete culture medium following compound treatment for 16 hours. The assay was performed in opaque black Kalypsys 1536-well plates. In the screen, tetraoctylammonium bromide was used as positive control. Library compounds were measured for their ability to cause acute toxicity in the cell line, as reflected by a decrease in live cell protease activity, in a concentration-dependent manner. […] AC50 values were determined from concentration-response data modeled with the standard Hill equation.
qHTS protocol for MultiTox-Fluor Cytotoxicity assay
[Step] [Parameter] [Value] [Description]
1. Reagent; 5 uL; 2500 lymphoblastoid cells/well
2. Time; 5 hr; 37 C incubation
4. Controls; 23 nL; Tetraoctylammonium bromide 6.4pM to 92 uM
5. Time; 16 hr; 37 C incubation
6. Reagent; 5 uL; MuliTox-Fluor Assay reagent
7. Time; 60 min; Room Temperature
8. Detection; live-cell fluorescence (Ex/Em=405/510); EnVision plate reader
Keywords: cell viability, cytotoxicity, lymphoblastoid cell line, fluorescence, NTPHTS, NTPHTS_NCGC, NIEHS, EPA, DSSTox, MLSMR, MLSCN, NIH Roadmap, qHTS, NCGC
Turning to `Cc1cc(NS(=O)(=O)c2ccc(N)cc2)no1`, the Potency result was “inactive”.
For the compound `C[C@]12C=CC(=O)C=C1CC[C@@H]1[C@@H]2C(=O)C[C@@]2(C)[C@H]1CC[C@]2(O)C(=O)CO`, the Potency result was “inactive”.
For the compound `Cc1nnc(NS(=O)(=O)c2ccc(N)cc2)s1`, the Potency entry is “inactive”.
The same measure for `CCc1cc(C(N)=S)ccn1`: “inactive”; for `Cc1noc(NS(=O)(=O)c2ccc(N)cc2)c1C`: “inactive”; for `COc1ccc2cc3[n+](cc2c1OC)CCc1cc2c(cc1-3)OCO2`: “inactive”.
Turning to `O=C(O)c1cc(=O)[nH]c(=O)[nH]1`, the Potency entry is “inactive”.
The same measure for `CC[C@H](C)C(=O)O[C@H]1C[C@@H](C)C=C2C=C[C@H](C)[C@H](CC[C@@H]3C[C@@H](O)CC(=O)O3)[C@H]21`: “inactive”; for `N=C(N)c1ccc(OCCCCCOc2ccc(C(=N)N)cc2)cc1`: “inactive”; for `NC(N)=NC(N)=NCCc1ccccc1`: “inactive”.
Regarding `CN(C)c1ccc(C(=C2C=CC(=[N+](C)C)C=C2)c2ccc(N(C)C)cc2)cc1`, the Potency is 10 µM (active).
On to `O=C(N[C@H](CO)[C@H](O)c1ccc([N+](=O)[O-])cc1)C(Cl)Cl`, for which the Potency entry is “inactive”.
As to `Cc1ccnc2c1NC(=O)c1cccnc1N2C1CC1`, the Potency entry was “inactive”.
The same measure for `CC(=O)[C@H]1CC[C@H]2[C@@H]3CCC4=CC(=O)CC[C@]4(C)[C@H]3CC[C@]12C`: “inactive”; for `Cc1ncc([N+](=O)[O-])n1CCO`: “inactive”; for `CC1=NN(c2ccccc2)C(=O)C1`: “inactive”.
The same measure for `NNC(=O)c1ccncc1`: “inactive”.
